Experimental data reported in PubChem BioAssay (NCI).
This is part of a sample that, as a whole, favours compounds with a hit. Of some 83,000 tested, about 20% had one in any assay.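 In brief: 96-well plates, 48 h treatment, single concentration, percent growth endpoint.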 The source made the active and inactive calls. Rule for the calls: active = growth percent below 10; inactive = the rest.

Columns and labels:
Test in all cases: NCI-60 one-dose screen, 48 h (100 = growth as untreated, 0 = no growth, -100 = all killed)
Details in all cases: 10 µM unless noted
NCI-H23 lung = tested on: NCI-H23 lung
NCI-H226 lung = tested on: NCI-H226 lung
NCI-H322M lung = tested on: NCI-H322M lung
HOP-62 NSCLC = tested on: HOP-62 NSCLC
NCI-H460 lung = tested on: NCI-H460 lung
HOP-92 NSCLC = tested on: HOP-92 NSCLC
NCI-H522 lung = tested on: NCI-H522 lung
A549/ATCC NSCLC = tested on: A549/ATCC NSCLC
786-0 renal = tested on: 786-0 renal
COLO 205 colon = tested on: COLO 205 colon

Measured: growth

CCc1ccc(CCC(=O)Nc2ncc(Cc3cc(Cl)ccc3Cl)s2)o1
inactive: NCI-H23 lung 48.4% | NCI-H226 lung 42.8% | NCI-H322M lung 36.7% | HOP-62 NSCLC 29.9% | NCI-H460 lung 10.3% | HOP-92 NSCLC 51.6% | A549/ATCC NSCLC 22.5% | 786-0 renal 30.5%
active: NCI-H522 lung 3.35% | COLO 205 colon 8.61%

NS(=O)(=O)c1ccc(C(=O)NN2C(=O)c3c(Br)c(Br)c(Br)c(Br)c3C2=O)cc1
inactive: NCI-H23 lung 104% | NCI-H226 lung 102% | NCI-H322M lung 111% | HOP-62 NSCLC 105% | NCI-H460 lung 110% | HOP-92 NSCLC 99.4% | NCI-H522 lung 94.3% | A549/ATCC NSCLC 102% | 786-0 renal 103% | COLO 205 colon 112%

CCN(CC)Cc1cc(Nc2ccnc3cc(Cl)ccc23)ccc1O
inactive: NCI-H23 lung 99.2% | NCI-H226 lung 105% | NCI-H322M lung 89.7% | HOP-62 NSCLC 89.4% | NCI-H460 lung 96.8% | HOP-92 NSCLC 88.5% | NCI-H522 lung 91.2% | A549/ATCC NSCLC 107% | 786-0 renal 96.8% | COLO 205 colon 81.5%

COC(=O)c1cc(Br)ccc1O
inactive: NCI-H23 lung 110% | NCI-H226 lung 101% | NCI-H322M lung 105% | HOP-62 NSCLC 103% | NCI-H460 lung 109% | HOP-92 NSCLC 86.6% | NCI-H522 lung 94.8% | A549/ATCC NSCLC 99.9% | 786-0 renal 96.7% | COLO 205 colon 112%

O=C1/C(=C/c2ccc(F)cc2)CN(C(=O)C(Cl)Cl)C/C1=C\c1ccc(F)cc1
active: NCI-H23 lung -48.1% | NCI-H226 lung 0.691% | NCI-H322M lung -63% | HOP-62 NSCLC -19.1% | NCI-H460 lung -78% | HOP-92 NSCLC -48% | NCI-H522 lung -58.1% | A549/ATCC NSCLC -31.8% | 786-0 renal -56.2% | COLO 205 colon -70.2%

Cc1nc2cc(O)c(O)cc2cc1Oc1ccc(NC(=O)Nc2ccc(Cl)c(Cl)c2)cc1
active: NCI-H522 lung 1.87%
inactive: NCI-H23 lung 62.8% | NCI-H226 lung 38.3% | NCI-H322M lung 94% | HOP-62 NSCLC 35.7% | NCI-H460 lung 62.1% | HOP-92 NSCLC 37.5% | A549/ATCC NSCLC 50.5% | 786-0 renal 103% | COLO 205 colon 34.7%

Oc1c(CN2CCOCC2)cc(COCc2ccccc2)c2cccnc12
active: NCI-H522 lung 4.41%
inactive: NCI-H23 lung 39.1% | NCI-H226 lung 43.4% | NCI-H322M lung 14.7% | HOP-62 NSCLC 10.7% | NCI-H460 lung 16.1% | HOP-92 NSCLC 62.4% | A549/ATCC NSCLC 26.5% | 786-0 renal 32.6% | COLO 205 colon 62.8%

O=C(NNc1cnccn1)c1nc2cc(F)ccc2n2cccc12
inactive: NCI-H23 lung 25.4% | NCI-H226 lung 14.1% | NCI-H322M lung 18% | HOP-62 NSCLC 15% | HOP-92 NSCLC 34.9% | A549/ATCC NSCLC 11.1% | 786-0 renal 28.6%
active: NCI-H460 lung 2.78% | NCI-H522 lung -2.38% | COLO 205 colon 7.25%

Cc1ccc2c(=O)cc(C(=O)Nc3sc4c(c3C(=O)NCc3cccnc3)CCCC4)oc2c1C
inactive: NCI-H23 lung 101% | NCI-H226 lung 107% | NCI-H322M lung 103% | HOP-62 NSCLC 104% | NCI-H460 lung 109% | HOP-92 NSCLC 97.3% | NCI-H522 lung 100% | A549/ATCC NSCLC 98.4% | 786-0 renal 108% | COLO 205 colon 110%

O=C(CN1CCCCCC1)Nc1nc2ccc(NCc3ccc(Cl)cc3)cc2s1
inactive: NCI-H23 lung 97.3% | NCI-H226 lung 93.5% | NCI-H322M lung 108% | HOP-62 NSCLC 103% | NCI-H460 lung 97% | HOP-92 NSCLC 90.9% | NCI-H522 lung 84.7% | A549/ATCC NSCLC 98.7% | 786-0 renal 104% | COLO 205 colon 109%

CC(C)=CCNc1ncnc2c1ncn2C1OC(CO)C(O)C1O (stereo not given)
active: NCI-H23 lung -19.3% [1 mM] | NCI-H226 lung -70.3% [1 mM] | NCI-H322M lung -4.69% [1 mM] | HOP-62 NSCLC -17.3% [1 mM] | NCI-H460 lung 2.5% [1 mM] | HOP-92 NSCLC -77.2% [1 mM] | NCI-H522 lung -54.2% [1 mM] | A549/ATCC NSCLC -8.25% [1 mM] | 786-0 renal -31.4% [1 mM] | COLO 205 colon -6.05% [1 mM]

O=C(CSc1nnc(-c2cc(-c3ccccc3)nc3ccccc23)n1-c1ccccc1)Nc1ccc(C(=O)/C=C/c2ccc(Cl)cc2)cc1
inactive: NCI-H23 lung 96.1% | NCI-H226 lung 91.4% | NCI-H322M lung 93.1% | HOP-62 NSCLC 93% | NCI-H460 lung 102% | HOP-92 NSCLC 82.1% | NCI-H522 lung 71.8% | A549/ATCC NSCLC 84.4% | 786-0 renal 96.3% | COLO 205 colon 99.6%

CC1(C)N=C(N)N=C(N)N1c1ccc(CCCCc2ccccc2)c(Cl)c1
inactive: NCI-H226 lung 34.7% | NCI-H322M lung 31.6% | HOP-62 NSCLC 21.7% | HOP-92 NSCLC 19.3% | A549/ATCC NSCLC 15.9% | 786-0 renal 16.3%
active: NCI-H23 lung 6.38% | NCI-H460 lung 4.96% | NCI-H522 lung -6.62% | COLO 205 colon -75.8%

COc1ccc(-c2nc(-c3cn(C)c4ncccc34)cs2)cc1
active: NCI-H226 lung 2.9% [100 µM] | NCI-H322M lung 1.44% [100 µM] | HOP-62 NSCLC -49.5% [100 µM] | NCI-H460 lung -43% [100 µM] | HOP-92 NSCLC -40.4% [100 µM] | 786-0 renal -30.9% [100 µM] | COLO 205 colon -49.8% [100 µM]
inactive: NCI-H23 lung 11.1% [100 µM] | NCI-H522 lung 20.1% [100 µM] | A549/ATCC NSCLC 12.4% [100 µM]
